Records with an inconclusive call do not appear. The source made the active and inactive calls. Calls come from the whole dose curve; as a rule, active = well fitted activation curve with a large enough effect in the repeat runs; inconclusive = weak or mixed curves; inactive = no such curve, though single readings can be large or run the other way.
target: Nuclear receptor subfamily 1 group I member 2 (Homo sapiens) (UniProt O75469); assay: Human pregnane X receptor (PXR) small molecule agonists, qHTS assay (AID 1346982); conditions: PXR-Luc HepG2, CYP3A4 luciferase reporter, 24 h; series mostly up to 92.4 µM; activation: at the top concentration; note: nearly all actives have a fitted effect of over 35% in size
Sequence (O75469 whole entry, looked up): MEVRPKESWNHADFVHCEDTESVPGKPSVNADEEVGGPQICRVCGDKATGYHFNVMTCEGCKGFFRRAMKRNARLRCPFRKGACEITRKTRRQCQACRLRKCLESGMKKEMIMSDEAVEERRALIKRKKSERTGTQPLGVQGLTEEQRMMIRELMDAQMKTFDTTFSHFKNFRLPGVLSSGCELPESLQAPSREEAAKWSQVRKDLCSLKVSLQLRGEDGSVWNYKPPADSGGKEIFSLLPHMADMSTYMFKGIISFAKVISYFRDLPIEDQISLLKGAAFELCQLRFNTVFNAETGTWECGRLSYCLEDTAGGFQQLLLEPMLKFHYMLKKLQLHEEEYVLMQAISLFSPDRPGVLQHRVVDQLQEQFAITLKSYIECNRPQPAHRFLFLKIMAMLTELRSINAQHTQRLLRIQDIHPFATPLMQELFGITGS
How it was run: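 Agonist mode: luminescence from ONE-Glo after 24 h compound exposure at 37C in HepG2 cells carrying hPXR-responsive CYP3A4 luciferase, plated in charcoal-stripped serum medium 5 h beforehand.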
% is set by controls: 0 for no effect and ±100 for the full control effect; potency is the fitted concentration of half-maximal effect.

Row | Structure (SMILES) | Potency | activation
1 | COc1cc(C(=O)NC2CCN(C)CC2)ccc1Nc1ncc2c(n1)N(C1CCCC1)CC(F)(F)C(=O)N2C | 19.9 µM (active) | 
2 | CC(C)C[C@H](NC(=O)[C@H](CCc1ccccc1)NC(=O)CN1CCOCC1)C(=O)N[C@@H](Cc1ccccc1)C(=O)N[C@@H](CC(C)C)C(=O)[C@@]1(C)CO1 | 0.0376 µM (active) | 
3 | Cc1[nH]cnc1CN1CCc2c(c3ccccc3n2C)C1=O |  | 3.33% [at 42.5 µM] (inactive)
4 | COC(=O)[C@H]1[C@H]2C[C@@H]3c4[nH]c5cc(OC)ccc5c4CCN3C[C@H]2C[C@@H](OC(=O)/C=C/c2ccc(O)c(OC)c2)[C@@H]1OC | 11.9 µM (active) | 
5 | O=c1cc(-c2ccccc2)oc2cc(O)cc(O)c12 | 48.6 µM (active) | 
6 | O=C1c2ccccc2C(=O)c2c(O)c(O)cc(O)c21 |  | 22.2% (inactive)
7 | O=C1CCCCCCCCCCOCCCCO1 |  | 3.68% (inactive)
8 | c1csc(SSc2cccs2)c1 | 9.69 µM (active) | 
9 | FC(F)(F)c1ccccc1Cl |  | 4.71% (inactive)
10 | CCC(=O)C1CC(C(C)C)CC=C1C (centres undefined) | 30.6 µM (active) | 
11 | CCOC(C)=O |  | 5.64% (inactive)

target: Nuclear receptor subfamily 1 group I member 2 (Rattus norvegicus) (UniProt Q9R1A7); assay: Rat pregnane X receptor (rPXR) activation by small molecules, qHTS assay (AID 1346983); conditions: rPXR luciferase reporter cells, One-Glo luminescence, 24 h; max activation: stronger effect = higher value; note: nearly all actives have a fitted effect of over 20% in size
Sequence (Q9R1A7 whole entry, looked up): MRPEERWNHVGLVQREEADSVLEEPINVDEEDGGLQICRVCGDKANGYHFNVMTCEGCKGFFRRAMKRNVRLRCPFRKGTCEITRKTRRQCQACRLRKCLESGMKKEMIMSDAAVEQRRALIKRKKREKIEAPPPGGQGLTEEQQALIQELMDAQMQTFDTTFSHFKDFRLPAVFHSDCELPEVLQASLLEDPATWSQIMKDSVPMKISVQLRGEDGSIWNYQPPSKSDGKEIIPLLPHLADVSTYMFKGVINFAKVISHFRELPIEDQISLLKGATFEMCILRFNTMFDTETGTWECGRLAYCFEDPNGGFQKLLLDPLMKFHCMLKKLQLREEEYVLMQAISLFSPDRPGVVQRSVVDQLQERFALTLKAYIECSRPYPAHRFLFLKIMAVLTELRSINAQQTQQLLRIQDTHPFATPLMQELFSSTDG
How it was run: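 Cell-based rPXR luciferase reporter assay, 2,000 cells per well, rested 5hr at 37 C before compound addition in DMSO, then 24 hr at 37 C. One-Glo reagent was added and luminescence read after 30 min at room temperature.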

Row | Structure (SMILES) | max activation | Potency
12 | CCCCN1CCCC1C(=O)Nc1c(C)cc(C)cc1C (centres undefined) | 14.6% (inactive) | 
13 | O=C(O)CCc1nc(-c2ccccc2)c(-c2ccccc2)o1 | -4.22% (inactive) | 
14 | O=C1C(=O)c2ccccc2C(O)=C1C1CCC(c2ccc(Cl)cc2)CC1 (centres undefined) | 0.127% (inactive) | 
15 | CC1(C)O[C@@H]2C[C@H]3[C@@H]4C[C@H](F)C5=CC(=O)C=C[C@]5(C)[C@H]4[C@@H](O)C[C@]3(C)[C@]2(C(=O)CO)O1 |  | 8.91 µM (active)
16 | Cc1[nH]cnc1CN1CCc2c(c3ccccc3n2C)C1=O | 1.25% (inactive) | 
17 | CN1CCCN=C1COC(=O)C(O)(c1ccccc1)C1CCCCC1 (centres undefined) | -0.811% (inactive) | 
18 | COc1ccccc1N1CCN(CCCCNC(=O)c2ccc(-c3ccc(C(C)=O)cc3)cc2)CC1 | -3.31% (inactive) | 
19 | CO/N=C(/C(=O)N[C@@H]1C(=O)N2C(C(=O)O)=C(COC(N)=O)CS[C@H]12)c1ccco1 | -0.884% (inactive) | 
20 | CCOC(C)=O | -1.67% (inactive) | 
21 | CN(C)CCN1C(=O)c2ccccc2N(C)c2ccccc21 | 5.5% (inactive) | 

target: Nuclear receptor subfamily 1 group I member 2 (Homo sapiens) (UniProt O75469); assay: CYP3A4 induction through human pregnane X receptor (PXR) by small molecules, qHTS assay (AID 1346984); conditions: DPX-2 HepG2 PXR, CYP3A4-luciferin luminescence, 24 h; series mostly up to 46.1 µM; activation: at the top concentration; note: nearly all actives have a fitted effect of over 40% in size
How it was run: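 Read-out is luminescence after One-Glo addition, following a 3 hr, 37C incubation with Luciferin-IPA CYP3A4 substrate (3uM final). Before that, compounds were on DPX-2 cells (HepG2 co-transfected with PXR element plus CYP3A4-promoter luciferase) for 24 hr at 37C.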

Row | Structure (SMILES) | activation | Potency
22 | O=C(O)CCc1nc(-c2ccccc2)c(-c2ccccc2)o1 | 3% (inactive) | 
23 | O=C1C(=O)c2ccccc2C(O)=C1C1CCC(c2ccc(Cl)cc2)CC1 (centres undefined) |  | 2.51 µM (active)
24 | CC1(CN2CCC(n3c(=O)[nH]c4ccccc43)CC2)OCc2ccccc2-n2cccc21 (centres undefined) | -9.02% (inactive) | 
25 | CC1(C)O[C@@H]2C[C@H]3[C@@H]4C[C@H](F)C5=CC(=O)C=C[C@]5(C)[C@H]4[C@@H](O)C[C@]3(C)[C@]2(C(=O)CO)O1 | 23.3% [at 20.6 µM] (inactive) | 
26 | Cc1[nH]cnc1CN1CCc2c(c3ccccc3n2C)C1=O | -5.41% (inactive) | 
27 | COc1ccccc1N1CCN(CCCCNC(=O)c2ccc(-c3ccc(C(C)=O)cc3)cc2)CC1 | -1.48% (inactive) | 
28 | CCOC(C)=O | -6.53% (inactive) | 
29 | CN(C)CCN1C(=O)c2ccccc2N(C)c2ccccc21 | 0% (inactive) | 

Source: PubChem BioAssay (Tox21)
